A short description of assay [1]: qHTS assay to identify small molecule agonists of the TGF-beta/Smad signaling pathway - cell viability counter screen (AID 1346829). Note: top concentration of the series differs between compounds; nearly all actives have a fitted effect of over 45% in size. Put shortly: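 Tox21 qHTS format: SBE-bla HEK 293T cells treated with DMSO-dissolved compounds for 5 hr; CellTiter-Glo luminescence after 30 min at room temperature.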
For orientation: Quantitative high-throughput screening tests each substance at several concentrations.

The nature of assay [2]: qHTS assay to identify small molecule agonists of the TGF-beta/Smad signaling pathway (AID 1346859; active = well fitted activation curve with a large enough effect in the signal ratio in the repeat runs, not every such curve was filed as active; the % refers to the signal ratio; note: series mostly up to about 77 µM). The procedure, abridged: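 Stable Smad binding element-beta-lactamase HEK 293T cells; 5 hr compound exposure at 37 C under 5% CO2; 2 hr room-temperature substrate step; fluorescence excited at 405 nm, collected at 460 nm and 530 nm.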
The target in assay [3] is Thyrotropin-releasing hormone receptor (Homo sapiens) (UniProt P34981). Kind of assay: qHTS assay to identify small molecule antagonists of the thyrotropin-releasing hormone receptor (TRHR) signaling pathway (AID 1346877; active = well fitted inhibition curve with a large enough effect in the repeat runs, not every such curve was filed as active; note: series mostly up to about 51 µM). Put shortly: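 Overnight-plated (18 h, 37 °C) HEK293 cells expressing TRHR were dye-loaded 2 h, treated with compound, then stimulated with TRH at 1 nM final. Fluorescence intensity was captured every second for 3 min.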
Sequence of Thyrotropin-releasing hormone receptor (Homo sapiens) (P34981 whole entry, looked up): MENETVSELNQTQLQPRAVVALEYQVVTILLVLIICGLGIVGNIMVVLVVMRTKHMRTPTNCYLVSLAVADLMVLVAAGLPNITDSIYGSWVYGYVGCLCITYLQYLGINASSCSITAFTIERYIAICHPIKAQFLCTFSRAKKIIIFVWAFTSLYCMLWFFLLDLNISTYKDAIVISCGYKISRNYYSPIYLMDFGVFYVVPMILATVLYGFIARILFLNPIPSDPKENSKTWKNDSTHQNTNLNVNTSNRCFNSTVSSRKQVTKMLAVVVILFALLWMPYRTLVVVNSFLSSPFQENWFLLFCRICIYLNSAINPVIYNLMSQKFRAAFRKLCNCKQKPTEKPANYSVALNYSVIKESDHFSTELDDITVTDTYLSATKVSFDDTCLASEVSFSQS

Assay [4] shares this target. Kind of assay: qHTS assay to identify small molecule agonists of the thyrotropin-releasing hormone receptor (TRHR) signaling pathway (AID 1346891; calls by dose curve;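 note: HEK293 cells expressing TRHR with calcium dye readout; series mostly up to about 58 µM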). Put shortly:
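In 1536-format, 1500 TRHR-Hek293 cells per well grew 18 h, took up calcium dye for 2 h at 37 °C, received compound, and were read kinetically; 15-point titrations, triplicates.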

A short description of assay [5]: Human pregnane X receptor (PXR) small molecule agonists, qHTS cell viability counter screen (AID 1346977). Note: nearly all actives have a fitted effect of over 50% in size. The procedure, abridged:
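Readout is CellTiter-Fluor fluorescence from PXR-Luc HepG2 cells. Plated cells rested 5hr, then were treated with compounds for 24hr at 37C and 5% CO2, with reagent present during the last hour.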

A short description of assay [6]: Caspase-3/7 induction in HepG2 cells by small molecules, qHTS assay (AID 1346978). Note: nearly all actives have a fitted effect of over 15% in size. The procedure, abridged:
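Caspase-3/7 induction was measured by Caspase-Glo 3/7 luminescence (30 min, room temperature) after a 17 hr compound exposure of wild-type HepG2 cells seeded at 2,000 per well and pre-incubated 5 hr.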

Assay [7] can be described thus: Caspase-3/7 induction in CHO-K1 cells by small molecules, qHTS cell viability counter screen (AID 1346979). Note: nearly all actives have a fitted effect of over 35% in size. Put shortly:
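To flag cytotoxic compounds, treated CHO-K1 wild-type cells were given CellTiter-Fluor at 16hr and read fluorescently after 1hr at 37C; the caspase-3/7 luminescence was measured in these same wells.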

Assay [8] is described as follows: Caspase-3/7 induction in CHO-K1 cells by small molecules, qHTS assay (AID 1346980). Note: nearly all actives have a fitted effect of over 15% in size. The procedure, abridged:
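Luminescent Caspase-Glo 3/7 read (30min, room temperature) quantified apoptosis induction. Cells were wild-type CHO-K1, treated with compound for 17hr at 37 C and 5% CO2.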

A short description of assay [9]: Caspase-3/7 induction in HepG2 cells by small molecules, qHTS cell viability counter screen (AID 1346981). Note: series mostly up to about 92 µM; nearly all actives have a fitted effect of over 30% in size. Put shortly: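 Treatment of HepG2 cells with DMSO-delivered compounds ran 16 hr at 37 C following a 5-hr pre-incubation of 2,000 cells/well. CellTiter-Fluor fluorescence, read after 1 hr, served as the viability measure in a qHTS format.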
In assay [10] the target is Voltage-gated inwardly rectifying potassium channel KCNH2 (Homo sapiens) (UniProt Q12809). Kind of assay: Human Ether-a-go-go-Related Gene (hERG) channel small molecule antagonists: fluorescence cell-based qHTS assay (AID 1671200). Note: nearly all actives have a fitted effect of over 50% in size. Note: potency is the fitted concentration of half-maximal effect. Put shortly: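 Measured: Tl+ flux via fluorescence (480/540 nm) in hERG-expressing U2OS cells after 1 h dye loading at room temperature.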
Sequence of Voltage-gated inwardly rectifying potassium channel KCNH2 (Homo sapiens) (Q12809 whole entry, looked up): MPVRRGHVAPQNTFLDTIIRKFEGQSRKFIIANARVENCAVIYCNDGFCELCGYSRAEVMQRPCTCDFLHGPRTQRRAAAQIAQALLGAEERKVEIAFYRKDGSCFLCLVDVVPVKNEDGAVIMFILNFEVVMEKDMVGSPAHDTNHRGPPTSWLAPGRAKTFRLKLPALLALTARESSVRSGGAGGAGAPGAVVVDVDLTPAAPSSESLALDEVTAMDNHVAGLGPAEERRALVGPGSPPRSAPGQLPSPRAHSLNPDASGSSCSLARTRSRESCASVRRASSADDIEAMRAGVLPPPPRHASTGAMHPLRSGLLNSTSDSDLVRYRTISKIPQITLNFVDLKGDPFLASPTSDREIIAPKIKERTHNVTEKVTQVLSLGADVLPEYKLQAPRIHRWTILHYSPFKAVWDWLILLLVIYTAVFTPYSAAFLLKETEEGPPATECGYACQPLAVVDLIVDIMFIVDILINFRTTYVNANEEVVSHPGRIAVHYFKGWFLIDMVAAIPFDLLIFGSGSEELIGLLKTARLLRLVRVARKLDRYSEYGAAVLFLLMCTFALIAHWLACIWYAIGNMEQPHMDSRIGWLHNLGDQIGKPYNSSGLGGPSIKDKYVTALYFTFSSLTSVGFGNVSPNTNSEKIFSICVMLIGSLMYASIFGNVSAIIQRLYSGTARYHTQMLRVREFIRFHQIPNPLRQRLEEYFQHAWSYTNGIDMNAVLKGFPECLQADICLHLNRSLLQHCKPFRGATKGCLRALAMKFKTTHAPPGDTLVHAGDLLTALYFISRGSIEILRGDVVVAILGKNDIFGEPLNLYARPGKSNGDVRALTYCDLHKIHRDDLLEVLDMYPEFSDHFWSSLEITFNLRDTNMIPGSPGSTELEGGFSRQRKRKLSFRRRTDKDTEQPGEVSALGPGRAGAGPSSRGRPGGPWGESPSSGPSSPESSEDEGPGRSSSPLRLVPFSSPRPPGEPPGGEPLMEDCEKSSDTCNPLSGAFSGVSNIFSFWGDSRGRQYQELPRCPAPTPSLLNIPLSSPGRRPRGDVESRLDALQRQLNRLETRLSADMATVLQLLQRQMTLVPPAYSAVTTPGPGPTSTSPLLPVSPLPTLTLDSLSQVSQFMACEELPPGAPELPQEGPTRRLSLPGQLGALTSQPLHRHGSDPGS
(hERG is a cardiac potassium channel; its block is linked to QT prolongation.)

Assay [11] deals with Cytochrome P450 2D6 (Homo sapiens) (UniProt P10635). Kind of assay: Cytochrome P450 Family 2 Subfamily D Member 6 (CYP2D6) small molecule antagonists: luciferase reporter qHTS assay (AID 1671196). Note: nearly all actives have a fitted effect of over 50% in size. Note: potency is the fitted concentration of half-maximal effect. Put shortly:
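Chemicals tested for interference with CYP2D6 activity; proluciferin substrate, NADPH regeneration, 1 h at room temperature, luminescent detection.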

The target in assay [12] is Cytochrome P450 2C19 (Homo sapiens) (UniProt P33261). The experiment in a line: Cytochrome P450 Family 2 Subfamily C Member 19 (CYP2C19) small molecule antagonists: luciferase reporter qHTS assay (AID 1671197). Note: nearly all actives have a fitted effect of over 65% in size. Note: potency is the fitted concentration of half-maximal effect. Put shortly:
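Relative luminescence units recorded 20 min after the detection reagent stopped a 1 h, 37C CYP2C19 reaction on proluciferin substrate, which was started by NADPH regeneration following 10 min room-temperature compound preincubation; ketoconazole positive control.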

For assay [13], the target named is Cytochrome P450 2C9 (Homo sapiens) (UniProt P11712). Kind of assay: Cytochrome P450 Family 2 Subfamily C Member 9 (CYP2C9) small molecule antagonists: luciferase reporter qHTS assay (AID 1671198). Note: nearly all actives have a fitted effect of over 50% in size. Note: potency is the fitted concentration of half-maximal effect. The procedure, abridged:
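Enzyme-substrate mix preincubated with compound 10 min at room temperature; reaction started with NADPH regeneration solution, 1 h 37C. Luminescent luciferin product read after 20 min detection reagent.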
(In general: In a reporter assay the amount or activity of a reporter protein is the signal.)

Assay [14] deals with Cytochrome P450 1A2 (Homo sapiens) (UniProt P05177). Kind of assay: Cytochrome P450 Family 1 Subfamily A Member 2 (CYP1A2) small molecule antagonists: luciferase reporter qHTS assay (AID 1671199). Note: nearly all actives have a fitted effect of over 50% in size. Note: potency is the fitted concentration of half-maximal effect. The procedure, abridged: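 Read-out is luminescence from luciferin detection reagent (20 min) proportional to CYP1A2 activity; compounds in DMSO preincubated 10 min with enzyme and proluciferin substrate, then NADPH regeneration solution, 1 h, room temperature.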
Sequence of Cytochrome P450 1A2 (Homo sapiens) (P05177 whole entry, looked up): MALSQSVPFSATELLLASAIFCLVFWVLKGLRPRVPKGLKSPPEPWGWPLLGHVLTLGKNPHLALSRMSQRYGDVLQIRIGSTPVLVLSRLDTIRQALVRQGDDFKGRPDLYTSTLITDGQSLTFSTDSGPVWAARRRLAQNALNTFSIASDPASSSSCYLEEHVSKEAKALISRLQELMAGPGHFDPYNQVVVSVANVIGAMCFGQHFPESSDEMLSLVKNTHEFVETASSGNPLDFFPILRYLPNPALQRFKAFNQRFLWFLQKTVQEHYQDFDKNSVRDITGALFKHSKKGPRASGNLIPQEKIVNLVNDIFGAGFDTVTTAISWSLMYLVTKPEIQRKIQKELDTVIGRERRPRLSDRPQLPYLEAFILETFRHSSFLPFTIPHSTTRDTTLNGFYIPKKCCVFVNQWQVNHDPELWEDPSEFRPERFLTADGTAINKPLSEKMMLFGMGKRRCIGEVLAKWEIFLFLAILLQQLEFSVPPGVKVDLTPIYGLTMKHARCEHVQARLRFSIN

Assay [15] concerns the target Cytochrome P450 3A4 (Homo sapiens) (UniProt P08684). The experiment in a line: Cytochrome P450 Family 3 Subfamily A Member 4 (CYP3A4) small molecule antagonists: luciferase reporter qHTS assay (AID 1671201). Note: nearly all actives have a fitted effect of over 50% in size. Note: potency is the fitted concentration of half-maximal effect. The procedure, abridged:
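Setup: enzyme-substrate mix, compound pin transfer, 10 min RT. Reaction: NADPH regeneration solution, 1 h RT. Readout: detection reagent stops turnover, luminescence measured after 20 min, expressed in relative luminescence units.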

The target of assay [16] is Nuclear receptor subfamily 1 group I member 2 (Homo sapiens) (UniProt O75469). The experiment in a line: Human pregnane X receptor (PXR) small molecule agonists, qHTS assay (AID 1346982). Note: nearly all actives have a fitted effect of over 35% in size. The procedure, abridged:
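Stable HepG2 line reporting PXR-mediated CYP3A4 expression via luciferase. Treatment: 24 hr with compounds in DMSO at 37 C. Detection: ONE-Glo luminescence.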

The target in assay [17] is Nuclear receptor subfamily 1 group I member 2 (Rattus norvegicus) (UniProt Q9R1A7). Kind of assay: Rat pregnane X receptor (rPXR) activation by small molecules, qHTS assay (AID 1346983). Note: nearly all actives have a fitted effect of over 20% in size. As to conditions: rPXR luciferase reporter cells, One-Glo luminescence, 24 h; max activation: hits give high values. Put shortly: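 Luminescent readout (One-Glo luciferase, 30 min room temperature) followed 24 hr compound treatment at 37 C of rPXR cells plated 2,000 per well and preincubated 5hr; qHTS format with compounds delivered in DMSO.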
Sequence of Nuclear receptor subfamily 1 group I member 2 (Rattus norvegicus) (Q9R1A7 whole entry, looked up): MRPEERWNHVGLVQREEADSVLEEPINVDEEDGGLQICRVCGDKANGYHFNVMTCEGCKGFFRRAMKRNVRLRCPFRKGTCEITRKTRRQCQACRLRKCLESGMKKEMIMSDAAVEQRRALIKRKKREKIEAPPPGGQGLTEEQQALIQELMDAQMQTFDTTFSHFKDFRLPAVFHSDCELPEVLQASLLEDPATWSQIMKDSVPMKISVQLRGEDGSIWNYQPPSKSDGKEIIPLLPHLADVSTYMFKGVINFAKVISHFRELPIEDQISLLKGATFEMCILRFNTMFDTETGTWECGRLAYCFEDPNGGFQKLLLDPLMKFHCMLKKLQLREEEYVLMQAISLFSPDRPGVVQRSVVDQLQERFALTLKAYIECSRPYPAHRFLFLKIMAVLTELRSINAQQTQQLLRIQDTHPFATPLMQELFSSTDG

Values without a mark were called inactive. Records with an inconclusive call do not appear. The source made the active and inactive calls. Unless noted, calls come from the whole dose curve; as a rule, active = well fitted curve in the direction sought with a large enough effect in the repeat runs; inconclusive = weak or mixed curves; inactive = no such curve, though single readings can be large; an effect the other way counts as inactive or inconclusive.

Results on 9 compounds are retold here after PubChem BioAssay (Tox21).
% is set by controls: 0 for no effect and ±100 for the full control effect.

Sequence of Cytochrome P450 2C9 (Homo sapiens) (P11712 whole entry, looked up): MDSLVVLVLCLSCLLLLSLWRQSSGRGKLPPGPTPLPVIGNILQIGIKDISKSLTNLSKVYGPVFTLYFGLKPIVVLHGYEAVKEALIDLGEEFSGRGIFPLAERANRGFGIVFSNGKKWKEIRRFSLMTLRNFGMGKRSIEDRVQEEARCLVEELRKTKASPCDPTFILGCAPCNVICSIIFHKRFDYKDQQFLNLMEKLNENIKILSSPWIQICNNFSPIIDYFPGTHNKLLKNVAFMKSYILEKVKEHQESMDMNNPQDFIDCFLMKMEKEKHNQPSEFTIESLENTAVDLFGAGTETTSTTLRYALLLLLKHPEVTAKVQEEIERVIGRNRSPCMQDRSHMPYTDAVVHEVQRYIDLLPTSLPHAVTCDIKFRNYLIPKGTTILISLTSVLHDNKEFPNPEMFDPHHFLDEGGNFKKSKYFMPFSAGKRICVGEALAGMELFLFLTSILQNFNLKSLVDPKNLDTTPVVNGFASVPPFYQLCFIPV
Sequence of Cytochrome P450 2C19 (Homo sapiens) (P33261 whole entry, looked up): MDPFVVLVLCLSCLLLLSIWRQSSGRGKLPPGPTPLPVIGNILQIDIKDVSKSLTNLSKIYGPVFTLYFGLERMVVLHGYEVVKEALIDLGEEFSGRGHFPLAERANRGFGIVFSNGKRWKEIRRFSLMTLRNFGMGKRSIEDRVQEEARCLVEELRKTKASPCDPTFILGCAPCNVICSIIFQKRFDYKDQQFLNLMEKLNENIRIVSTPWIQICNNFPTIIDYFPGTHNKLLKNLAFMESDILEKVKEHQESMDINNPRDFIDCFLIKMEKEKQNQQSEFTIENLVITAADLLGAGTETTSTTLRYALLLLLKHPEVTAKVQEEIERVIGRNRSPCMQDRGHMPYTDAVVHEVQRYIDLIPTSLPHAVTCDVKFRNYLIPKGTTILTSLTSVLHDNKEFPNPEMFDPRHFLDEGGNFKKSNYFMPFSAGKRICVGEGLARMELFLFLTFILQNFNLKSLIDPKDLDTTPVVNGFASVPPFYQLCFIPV
Sequence of Cytochrome P450 2D6 (Homo sapiens) (P10635 whole entry, looked up): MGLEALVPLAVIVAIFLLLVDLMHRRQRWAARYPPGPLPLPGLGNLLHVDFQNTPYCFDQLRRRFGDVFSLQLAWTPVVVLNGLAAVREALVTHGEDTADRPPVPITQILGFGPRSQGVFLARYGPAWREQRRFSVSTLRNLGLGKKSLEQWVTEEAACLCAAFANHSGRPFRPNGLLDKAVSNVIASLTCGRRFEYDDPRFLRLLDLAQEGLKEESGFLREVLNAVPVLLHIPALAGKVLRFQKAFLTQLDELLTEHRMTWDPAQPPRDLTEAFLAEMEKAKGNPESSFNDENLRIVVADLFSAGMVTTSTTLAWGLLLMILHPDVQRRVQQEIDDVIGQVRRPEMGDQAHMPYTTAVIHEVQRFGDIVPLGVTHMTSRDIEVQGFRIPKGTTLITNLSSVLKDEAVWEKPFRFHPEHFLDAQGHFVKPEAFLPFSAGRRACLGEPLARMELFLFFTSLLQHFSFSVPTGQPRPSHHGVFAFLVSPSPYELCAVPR
Sequence of Cytochrome P450 3A4 (Homo sapiens) (P08684 whole entry, looked up): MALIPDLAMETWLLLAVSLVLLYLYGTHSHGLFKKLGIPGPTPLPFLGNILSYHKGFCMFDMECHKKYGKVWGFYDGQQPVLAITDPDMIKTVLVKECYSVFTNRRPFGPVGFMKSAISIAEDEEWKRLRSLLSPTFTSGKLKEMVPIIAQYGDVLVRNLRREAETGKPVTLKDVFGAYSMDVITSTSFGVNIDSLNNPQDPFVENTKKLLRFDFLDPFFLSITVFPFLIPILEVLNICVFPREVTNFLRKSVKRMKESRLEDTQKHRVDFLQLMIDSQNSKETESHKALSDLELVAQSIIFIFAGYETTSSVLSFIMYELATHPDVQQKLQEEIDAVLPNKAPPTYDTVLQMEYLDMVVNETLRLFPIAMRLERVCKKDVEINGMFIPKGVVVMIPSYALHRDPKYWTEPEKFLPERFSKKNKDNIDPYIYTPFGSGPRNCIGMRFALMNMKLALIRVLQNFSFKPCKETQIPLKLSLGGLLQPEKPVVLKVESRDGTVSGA
Sequence of Nuclear receptor subfamily 1 group I member 2 (Homo sapiens) (O75469 whole entry, looked up): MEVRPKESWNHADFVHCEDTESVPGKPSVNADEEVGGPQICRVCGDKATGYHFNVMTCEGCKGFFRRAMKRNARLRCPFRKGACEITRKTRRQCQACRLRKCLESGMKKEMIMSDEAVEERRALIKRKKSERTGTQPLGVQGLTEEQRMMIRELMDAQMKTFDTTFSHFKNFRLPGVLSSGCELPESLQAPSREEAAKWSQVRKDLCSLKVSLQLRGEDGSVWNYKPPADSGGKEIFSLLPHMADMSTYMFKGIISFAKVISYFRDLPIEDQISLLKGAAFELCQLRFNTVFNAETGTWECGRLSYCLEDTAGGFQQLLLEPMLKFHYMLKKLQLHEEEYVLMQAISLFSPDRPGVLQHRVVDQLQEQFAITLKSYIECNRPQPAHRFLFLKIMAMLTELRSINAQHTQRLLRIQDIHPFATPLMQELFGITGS

On to `C1CCN2C[C@@H]3C[C@@H](CN4CCCC[C@@H]34)[C@H]2C1`, for which the call in assay [1], in assay [2], in assay [3], in assay [4], in assay [6] and in assay [8] was inactive. In addition, the Potency entry in assay [5], in assay [7], in [9] and in assay [10] was “inactive” each time.

As to `CCc1nccnc1C`, the compound was classed as inactive in assay [1], in assay [2], in assay [3], in assay [4], in [6] and in [8]. Further, the Potency entry in assay [5], in assay [7], in [9], in assay [11], in assay [12] and in assay [13] was “inactive” throughout. Besides, the Potency result in [14], in assay [10] and in assay [15] was “inactive” each time.

With `CCN(Cc1cccc(S(=O)(=O)O)c1)c1ccccc1`, the outcome in [1], in [2], in [3], in assay [4], in assay [6] and in assay [8] was inactive. Also, the Potency result in assay [5], in [7], in assay [9], in assay [16], in [14] and in [10] was “inactive” in each case. Moreover, the Potency result in assay [15] is “inactive”. Besides, the Potency in assay [13] was 17.8 µM (active).

For `CCCCCC1Nc2cc(C(F)(F)F)c(S(N)(=O)=O)cc2S(=O)(=O)N1` (centres undefined), the compound was called inactive in assay [1], in [2], in assay [3], in assay [4], in assay [6] and in assay [8]. Besides, the Potency result in [5], in assay [7], in [9], in assay [12] and in assay [14] was “inactive” each time. The Potency was 13.8 µM (active) in assay [11] and 23.9 µM (active) in assay [10].

With `CCCCCC(=O)OCC`, the outcome in assay [1], in assay [2], in [3], in assay [4], in assay [6] and in [8] was inactive. The Potency entry in assay [5], in assay [7], in assay [9], in [11], in [12] and in assay [13] was “inactive” throughout. For the same compound, the Potency entry in [10] and in assay [15] was “inactive” each time.

For `C[C@H]1O[C@H](O[C@H]2[C@H](O)[C@@H](O)[C@@H](O[C@H]3[C@H](O)[C@@H](O)[C@H](O)O[C@@H]3CO)O[C@@H]2CO)[C@H](O)[C@@H](O)[C@@H]1N[C@H]1C=C(CO)[C@@H](O)[C@H](O)[C@H]1O`, the outcome in assay [1], in assay [2], in assay [3], in [4], in [6] and in [8] was inactive. Further, the Potency entry in [5], in assay [7], in assay [9], in assay [11], in [12] and in assay [13] was “inactive” throughout. Besides, the Potency result in assay [14], in assay [10] and in [15] was “inactive” each time. In assay [17], the max activation is -1.07%.

Take `C=CC(C)(O)CC/C=C(\C)CC` (centres undefined): the compound was classed as inactive in assay [1], in [2], in assay [3], in [4], in [6] and in [8]. The Potency result in assay [5], in assay [7], in assay [9], in [11] and in assay [10] was “inactive” in each case. The results for the Potency in assay [12] and in [15] were 40 µM (active) and 22.5 µM (active), respectively.

Turning to `C=CCOC(=O)c1ccc(C(=O)OCC=C)c(C(=O)OCC=C)c1`, the call in [1], in assay [2], in assay [3], in assay [4], in [6] and in [8] was inactive. Besides, the Potency result in assay [5], in [7], in assay [9], in [16] and in [10] was “inactive” in each case. Besides, the Potency in assay [12] was 0.159 µM (active); in assay [14] it was 6.33 µM (active); in assay [15] it was 1.78 µM (active).

In the case of `C=C(C)C(=O)OC1CC(C)CC(C)(C)C1` (centres undefined), the compound was called inactive in [1], in assay [2], in assay [3], in assay [4], in [6] and in assay [8]. In addition, the Potency entry in [5], in assay [7], in assay [9], in assay [11], in [12] and in [13] was “inactive” in each case. Besides, the Potency entry in assay [10] and in assay [15] was “inactive” throughout. For the same compound, the Potency in [14] is 31.7 µM (active).
